Only some compounds are listed: those with a hit (about 7.3% of all), similar ones and a draw of the others.
ELG1 genotoxic – genotoxicity induction in ELG1-luciferase HEK293T cells; HEK293T ELG1-luciferase reporter, luminescence, 16 h; Potency, µM (series often up to 46 µM), for inactives: top-dose activity change, positive = activation, usual class: activators; actives 1.3% (n = 330,000); AID 504466; note: % of control where 0% means no effect; nearly all actives have a fitted effect of over 60% in size
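ELG1-luciferase HEK293T cells, 2,000/well; compound pinned in; 16 hr, 37 °C, 5% CO2; ONE-Glo, 30 min RT; luminescence on CCD imager.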
Rab9 prom act – Rab9 promoter activation | Huh7 Rab9 promoter-luciferase reporter, luminescence, 24 h | AID 485297 | actives 2.8% (n = 320,000) | Potency, µM (titrated, usually from 9.22 µM), for inactives: at the top dose activation, negative = inhibition, actives largely listed as activators; note: % of control where 0% means no effect; nearly all actives have a fitted effect of over 60% in size
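Stable Rab9-luc Huh7, 1500 cells/well, 2 h settle; cmpd in DMSO, 24 h, 37 °C/5% CO2; luciferase reagent 10 min RT; luminescence.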
SMN2 splice up – SMN2 splice variant enhancement; HEK293 SMN2-luciferase splicing reporter, luminescence, 30-36 h; Potency, µM (top dose mostly 46.1 µM), for inactives: top-dose activity change, positive = activation, most hits filed as activators; actives 2.8% (n = 210,000); note: % of control where 0% means no effect; nearly all actives have a fitted effect of over 55% in size
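HEK293 cells carry an SMN2 minigene-luciferase reporter in which exon 7 inclusion puts luciferase in frame. Cells were seeded at 2000 cells/well, attached for 10-12 hours, then exposed to compounds for 30-36 hours at 37C before ONE-Glo luminescence.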
FLuc counter – counter-screen for miR-21 project: firefly luciferase inhibitors or activators; P08659; purified FLuc, Km substrates, luminescence inhibition; actives 6.9% (n = 360,000); Potency, µM (highest dose often 57.5 µM), for inactives: top-dose activity change, negative = inhibition, hits mostly inhibitors;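 note: plate controls were vehicle for no effect and reference inhibitor for full effect; nearly all actives have a fitted effect of over 55% in size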
Target sequence (P08659 whole entry, looked up): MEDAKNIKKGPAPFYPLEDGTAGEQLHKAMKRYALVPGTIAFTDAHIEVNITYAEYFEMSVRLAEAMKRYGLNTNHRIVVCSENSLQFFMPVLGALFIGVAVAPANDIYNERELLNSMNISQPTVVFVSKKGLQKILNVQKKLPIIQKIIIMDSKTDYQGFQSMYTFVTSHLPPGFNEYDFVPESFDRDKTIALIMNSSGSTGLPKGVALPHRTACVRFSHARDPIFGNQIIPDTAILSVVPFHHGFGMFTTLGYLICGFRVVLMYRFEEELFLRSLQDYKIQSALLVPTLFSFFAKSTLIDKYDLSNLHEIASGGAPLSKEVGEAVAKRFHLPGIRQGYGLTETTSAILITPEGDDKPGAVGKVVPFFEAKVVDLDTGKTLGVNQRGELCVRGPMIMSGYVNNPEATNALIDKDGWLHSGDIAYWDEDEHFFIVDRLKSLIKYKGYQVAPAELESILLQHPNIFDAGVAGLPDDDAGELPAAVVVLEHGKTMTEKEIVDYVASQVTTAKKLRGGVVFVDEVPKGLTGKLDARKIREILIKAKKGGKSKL
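Biochemical qHTS of compounds, final roughly 60 µM downward over six points, against 10 nM purified firefly luciferase using Km concentrations of substrates (10 uM D-luciferin, 10 uM ATP) in Tris acetate pH 7.5 buffer; luminescence output.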
NPC1 prom act – activators of NPC1 promoter; Huh7 NPC1 promoter luciferase reporter, 24 h; actives 2.4% (n = 320,000); AID 485313; Potency, µM (doses to about 9.22 µM), without a hit: top-dose activation, usual class: activators; note: % of control where 0% means no effect; nearly all actives have a fitted effect of over 60% in size
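Compounds in DMSO were transferred onto Huh7 NPC1-luciferase reporter cells pre-incubated 2 h; after 24 h at 37 °C, Amplite reagent was dispensed and luminescence recorded 10 min later.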
p53 reactivation – re-activators of mutant p53; actives 0.063% (n = 320,000); Potency, µM (doses to about 92.2 µM), for inactives: at the highest dose activity change, positive = activation, usual class: activators; H1299 p53-A138V BP100-luciferase reporter, luminescence, 24 h; note: % of control where 0% means no effect; nearly all actives have a fitted effect of over 45% in size
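H1299 (p53-null), stable ts p53-A138V + BP100-Luc; 1000 cells/well, Opti-MEM/10% FBS; cpd 4 pt, 1:5; 24 h, 37 deg C, 5% CO2; detection reagent 10 min RT; luminescence.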
Active calls of the source: *; ? = inconclusive; nt = no result given; [ ] = another dose, or the depositor's remark. Calls come from the whole dose curve; as a rule, active = well fitted curve in the direction sought with a large enough effect; inconclusive = small, poorly fitted or top-dose-only effect, or another doubt; inactive = no such curve, though single readings can be large; an effect the other way counts as inactive or inconclusive. Potency is the fitted concentration of half-maximal effect.

SMILES	ELG1 genotoxic	Rab9 prom act	SMN2 splice up	FLuc counter	NPC1 prom act	p53 reactivation
COc1ccc(C2CC(c3ccc4ccccc4c3)=NN2C(=O)COC(=O)C2CCC(=O)N2)cc1 (stereo unspecified)	?	1.12µM*	14.1µM*	23.9µM*	1.58µM*	1.8%
Cc1ccc2nc(SCC(=O)Nc3ccc(C(N)=O)cc3)[nH]c2c1	7.0%	-16.8%	nt	-5.8%	-1.1%	-1.6%
CCCN(CCC)C(=O)Cn1c(SCc2cccc(F)c2)nc2cccnc21	nt	nt	nt	-7.9%	nt	nt
CC1CN(C2CCN(C(=O)c3ccccc3)CC2)CC(C)O1 (stereo unspecified)	-3.5%	2.0%	?	4.7%	-0.2%	0.5%
CCc1cc(C(=O)Cc2nc3ccccc3s2)c(O)cc1OCC(=O)O	2.2%	12.0%	nt	21.3µM*	1.5%	-2.3%
Cc1ccc(C(=O)/C=C\NCc2ccccc2)cc1	13.9%	?	?	10.7µM*	?	?
CN(C)C(=O)COC(=O)c1ccccc1Nc1ccc(SC(F)F)cc1	?	?	12.6µM*	26.9µM*	?	?
NC(N)=Nc1nc(CCN2C(=O)c3ccccc3C2=O)cs1	3.9%	0.4%	31.6µM*	-9.9%	-3.3%	0.4%
CC1CC(C)(C)NC(=S)N1CCCC(=O)Nc1ccc2c(c1)OCCO2 (stereo unspecified)	?	?	19.2%	26.9µM*	0.1%	0.2%
Cc1ccc([N+](=O)[O-])cc1N=Cc1ccc(Br)s1	9.4%	-1.4%	?	13.5µM*	?	?
Cc1cccc(OCc2nnc(NC(=O)c3cccs3)s2)c1	2.6%	-1.3%	-19.7%	5.2%	-2.3%	-0.6%
COC(=O)c1ccccc1NC(=O)NC1CCCC1	2.8%	1.0%	nt	-4.8%	2.5%	0.1%
CS(=O)(=O)c1ccc(-c2csc(N3CCC(C(N)=O)CC3)n2)cc1	nt	nt	nt	-8.8%	nt	nt
Cc1ccc(Nc2sc(C(=O)c3ccccc3)c(N)c2S(=O)(=O)c2ccccc2)cc1Cl	nt	nt	-18.3%	-1.5%	nt	nt
Cc1ccc(C(=O)Nc2c(-c3ccccc3)nc3ccccn23)cc1C	nt	nt	-6.8%	-5.7%	nt	nt
CCOc1ccc(CC(=O)Nc2sc(Cc3ccccc3)cc2C(N)=O)cc1OCC	-4.3%	-0.7%	-18.4%	-2.5%	1.0%	-8.0%
COc1ccccc1NC(=O)c1ccc(CSc2ncccn2)cc1	4.8%	-1.1%	nt	16.9µM*	-1.0%	-1.2%
Cn1cccc1C(=O)N1CCC[C@@]2(CCN(Cc3cc(C(F)(F)F)cc(C(F)(F)F)c3)C2)C1	nt	nt	-15.7%	nt	nt	nt
Cn1cc(/C=C2/SC(=O)N(c3ccccc3)C2=O)c2ccccc21	2.6%	6.31µM*	13.2%	6.01µM*	?	4.8%
O=C(Nc1ccccc1C(=O)OCc1cc(=O)n2nc(C3CC3)sc2n1)c1cccc(Cl)c1	nt	nt	nt	0.7%	nt	nt
O=C(Nc1nc(-c2ccc3c(c2)OCCO3)cs1)C1CCCC1	?	2.24µM*	11.2µM*	7.57µM*	?	7.6%
Cc1cccc(Cn2ccc(NC(=O)c3ccc4c(c3)OCO4)n2)c1	6.1%	2.6%	-4.5%	16.9µM*	-1.1%	13.4%
COC(=O)C(Cc1ccc(O)cc1)NC(=O)NC12CC3CC(CC(C3)C1)C2 (stereo unspecified)	-5.0%	-0.5%	nt	-1.6%	1.2%	-21.0%
COc1cccc(NC(=O)Nc2nnc(Cc3ccccc3)s2)c1	0.1%	17.8%	nt	-2.8%	1.4%	2.1%
CCOc1ccc(OCC)c(NS(=O)(=O)c2ccc3c(c2)CCCN3C(C)=O)c1	nt	nt	nt	-5.8%	nt	nt
SMILES	ELG1 genotoxic	Rab9 prom act	SMN2 splice up	FLuc counter	NPC1 prom act	p53 reactivation
COc1ccc(C(=O)COC(=O)CCCC(=O)Nc2ccc(C(C)=O)cc2)cc1	nt	nt	9.1%	5.36µM*	nt	nt
c1ccc2cc(NCNc3ccc4ccccc4c3)ccc2c1	nt	nt	8.4%[9.22 µM]	nt	nt	nt
CCCN(CCC)C(=O)C1CCN(c2cc(C)nc3c(-c4ccc(Cl)cc4)c(C)nn23)CC1	nt	nt	1.9%	-0.1%	nt	nt
COc1ccc(Nc2nc3ccccc3nc2NS(=O)(=O)c2ccc(Cl)cc2)cc1OC	nt	nt	-7.2%	6.75µM*	nt	nt
COc1ccccc1NC(=O)N1CCC(CN2CCc3ccccc3C2)CC1	nt	nt	nt	-1.4%	nt	nt
Cc1ccc(-c2cc(C(=O)N3CCCCC3)c3ccccc3n2)cc1C	5.1%	8.4%	nt	2.39µM*	18.2%	?
COc1ccc(NC(=O)c2ccccc2NC(=O)COc2ccccc2)cc1	16.7%	2.0%	19.3%	-0.8%	-1.7%	-1.2%
CN(C)c1ccc(/C=C(\NC(=O)c2ccccc2)C(=O)NCc2cccnc2)cc1	-1.5%	-2.6%	nt	10.7µM*	0.5%	-2.3%
O=C(CN1CCc2ccccc21)Nc1ccc2c(c1)OCCCO2	?	?	nt	12µM*	?	?
O=C(Cc1cccs1)N/N=C/c1ccco1	1.1%	-2.0%	1.3%	1.4%	-3.9%	18.6%
CC(C)CNS(=O)(=O)c1ccc(OCC(=O)Nc2ccc3c(c2)OCCO3)cc1	-2.2%	0.6%	nt	0.9%	-1.8%	0.5%
CCn1nnnc1SCC(=O)Nc1nc2ccc(OC)cc2s1	1.6%	19.9%	20.2%	12µM*	22.9%	10.5%
COCC(C)N=C1NN=C(c2cc(C)n(Cc3ccccc3Cl)c2C)CS1 (stereo unspecified)	?	?	-16.4%	7.57µM*	?	3.4%
CN1CCN(c2ccnc(-c3cccc(NS(C)(=O)=O)c3)n2)CC1	nt	nt	-3.3%	nt	nt	nt
CC(=O)c1ccc(OCc2cc(=O)n3ccsc3n2)cc1	?	3.98µM*	?	?	?	29.4%
O=C(Nc1ccc2c(c1)OCCO2)c1cccnc1	?	3.98µM*	?	?	?	?
Cc1c(C(=O)N2CCCCCC2)c(S(=O)(=O)Nc2ccc(OC(F)(F)F)cc2)c(C)n1C	nt	nt	nt	1.0%	nt	nt
c1ccc(Cn2ccc(-c3cnc(-c4ccccc4)s3)n2)cc1	?	1.12µM*	nt	1.9µM*	1.41µM*	?
[O-][n+]1c(CN2CCCCC2)nc2cccc3c2c1-c1ccccc1-3	nt	nt	9.7%[9.22 µM]	nt	nt	nt
CC(C)(C)OC(=O)NCCC(=O)N/N=C/c1cccc2cccnc12	-4.1%	-4.3%	nt	-1.8%	-1.3%	-0.3%
Cc1cc(O)c(C(=O)Cc2csc(C)n2)c(O)c1	?	3.98µM*	?	26.9µM*	?	7.0%
CN(C)S(=O)(=O)c1cccc(NC(=S)N/N=C/c2cc(Br)ccc2O)c1	7.7%	-37.8%	nt	19µM*	-19.8%	?
